We go through 32 molecules from PubChem BioAssay (Tox21).

Results filed as inconclusive are left out. Unmarked numbers belong to inactive results. Active and inactive are the calls of the source. The call rests on the fitted dose curve; in most records, active means well fitted curve in the direction sought with a large enough effect in the repeat runs; inconclusive means weak or mixed curves; inactive means no such curve, though single readings can be large; an effect the other way counts as inactive or inconclusive.

Assay [1] concerns the target Cytochrome P450 2C9 (Homo sapiens) (UniProt P11712). In words: Cytochrome P450 Family 2 Subfamily C Member 9 (CYP2C9) small molecule antagonists: luciferase reporter qHTS assay (AID 1671198). On activity change, negative = inhibition: series mostly up to about 120 µM. The procedure, abridged: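 P450-Glo proluciferin substrate with CYP2C9 enzyme; 10 min RT preincubation, then NADPH regeneration 1 h at 37C; luciferin detection reagent 20 min RT, luminescence in relative luminescence units.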

Assay [2] addresses Voltage-gated inwardly rectifying potassium channel KCNH2 (Homo sapiens) (UniProt Q12809). In words: Human Ether-a-go-go-Related Gene (hERG) channel small molecule antagonists: fluorescence cell-based qHTS assay (AID 1671200).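 On activity change, negative = inhibition: hERG-expressing U2OS cells given a thallium stimulus after FluxOR II dye loading; series mostly up to about 77 µM.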 The procedure, abridged:
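Channel function was assessed by thallium flux. Cells seeded the previous day and kept at 37 C took up FluxOR II dye over 1 h in the dark at room temperature, then sat another 10 min before stimulation.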

Assay [3] has as its target Cytochrome P450 3A4 (Homo sapiens) (UniProt P08684). In words: Cytochrome P450 Family 3 Subfamily A Member 4 (CYP3A4) small molecule antagonists: luciferase reporter qHTS assay (AID 1671201). On activity change, negative = inhibition: series mostly up to about 120 µM. In a few lines:
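Compounds in DMSO were pin-transferred onto CYP3A4 enzyme-substrate mix and held 10 min at room temperature. NADPH regenerating solution started the reaction for 1 h; luciferin detection reagent stopped it, and luminescence was read after 20 min.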

For assay [4], the target named is Cytochrome P450 1A2 (Homo sapiens) (UniProt P05177). Put plainly: Cytochrome P450 Family 1 Subfamily A Member 2 (CYP1A2) small molecule antagonists: luciferase reporter qHTS assay (AID 1671199). On activity change, negative = inhibition: series mostly up to about 120 µM. In a few lines: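 Room-temperature CYP1A2 reaction with proluciferin substrate: compounds added from DMSO, 10 min preincubation, NADPH regeneration for 1 h. Luciferin detection reagent then added; luminescence recorded as RLU.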
Cytochrome P450 1A2 (Homo sapiens), sequence (P05177 whole entry, looked up): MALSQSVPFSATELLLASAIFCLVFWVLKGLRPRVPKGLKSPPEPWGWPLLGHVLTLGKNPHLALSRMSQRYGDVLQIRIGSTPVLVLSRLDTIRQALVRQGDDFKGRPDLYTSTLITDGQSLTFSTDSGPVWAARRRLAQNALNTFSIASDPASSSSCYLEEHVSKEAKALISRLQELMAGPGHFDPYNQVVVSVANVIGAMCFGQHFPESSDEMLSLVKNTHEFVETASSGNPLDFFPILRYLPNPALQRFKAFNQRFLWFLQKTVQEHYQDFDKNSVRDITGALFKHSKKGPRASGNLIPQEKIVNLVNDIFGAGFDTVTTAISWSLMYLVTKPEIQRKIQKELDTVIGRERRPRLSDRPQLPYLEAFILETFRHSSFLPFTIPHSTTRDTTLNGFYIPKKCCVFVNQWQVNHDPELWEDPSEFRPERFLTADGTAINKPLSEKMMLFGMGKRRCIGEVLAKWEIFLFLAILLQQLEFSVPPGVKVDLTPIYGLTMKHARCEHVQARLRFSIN
Further: nearly all actives have a fitted effect of over 50% in size.
On the % scale 0 is the no-effect control and ±100 the full control effect; potency means the concentration at half of the fitted maximal effect.

Cytochrome P450 3A4 (Homo sapiens), sequence (P08684 whole entry, looked up): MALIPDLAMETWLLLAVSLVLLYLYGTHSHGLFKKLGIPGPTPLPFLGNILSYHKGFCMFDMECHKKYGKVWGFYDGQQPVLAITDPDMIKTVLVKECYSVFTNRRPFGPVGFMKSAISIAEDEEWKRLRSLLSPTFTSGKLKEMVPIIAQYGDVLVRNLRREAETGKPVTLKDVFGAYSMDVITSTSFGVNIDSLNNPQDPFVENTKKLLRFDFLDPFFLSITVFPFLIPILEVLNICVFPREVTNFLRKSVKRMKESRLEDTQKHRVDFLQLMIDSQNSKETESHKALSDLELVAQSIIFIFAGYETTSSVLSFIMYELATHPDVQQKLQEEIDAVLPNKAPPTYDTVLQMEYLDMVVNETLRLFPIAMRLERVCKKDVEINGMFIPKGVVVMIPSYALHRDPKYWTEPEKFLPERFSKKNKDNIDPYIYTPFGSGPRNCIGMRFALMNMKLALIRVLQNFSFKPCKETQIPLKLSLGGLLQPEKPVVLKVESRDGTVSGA
Cytochrome P450 2C9 (Homo sapiens), sequence (P11712 whole entry, looked up): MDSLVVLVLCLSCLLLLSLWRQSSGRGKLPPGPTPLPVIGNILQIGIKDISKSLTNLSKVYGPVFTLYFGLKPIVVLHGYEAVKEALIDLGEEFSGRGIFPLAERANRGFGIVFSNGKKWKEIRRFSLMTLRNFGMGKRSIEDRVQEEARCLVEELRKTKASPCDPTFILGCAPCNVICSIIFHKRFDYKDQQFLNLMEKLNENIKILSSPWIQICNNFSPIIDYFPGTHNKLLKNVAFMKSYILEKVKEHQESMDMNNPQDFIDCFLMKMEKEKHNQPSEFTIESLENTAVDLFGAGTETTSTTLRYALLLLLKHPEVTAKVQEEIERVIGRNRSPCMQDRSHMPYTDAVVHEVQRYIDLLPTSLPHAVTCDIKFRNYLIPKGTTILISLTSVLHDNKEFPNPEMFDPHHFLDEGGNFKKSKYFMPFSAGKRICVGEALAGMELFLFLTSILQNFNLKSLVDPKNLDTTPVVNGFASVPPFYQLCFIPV
Voltage-gated inwardly rectifying potassium channel KCNH2 (Homo sapiens), sequence (Q12809 whole entry, looked up): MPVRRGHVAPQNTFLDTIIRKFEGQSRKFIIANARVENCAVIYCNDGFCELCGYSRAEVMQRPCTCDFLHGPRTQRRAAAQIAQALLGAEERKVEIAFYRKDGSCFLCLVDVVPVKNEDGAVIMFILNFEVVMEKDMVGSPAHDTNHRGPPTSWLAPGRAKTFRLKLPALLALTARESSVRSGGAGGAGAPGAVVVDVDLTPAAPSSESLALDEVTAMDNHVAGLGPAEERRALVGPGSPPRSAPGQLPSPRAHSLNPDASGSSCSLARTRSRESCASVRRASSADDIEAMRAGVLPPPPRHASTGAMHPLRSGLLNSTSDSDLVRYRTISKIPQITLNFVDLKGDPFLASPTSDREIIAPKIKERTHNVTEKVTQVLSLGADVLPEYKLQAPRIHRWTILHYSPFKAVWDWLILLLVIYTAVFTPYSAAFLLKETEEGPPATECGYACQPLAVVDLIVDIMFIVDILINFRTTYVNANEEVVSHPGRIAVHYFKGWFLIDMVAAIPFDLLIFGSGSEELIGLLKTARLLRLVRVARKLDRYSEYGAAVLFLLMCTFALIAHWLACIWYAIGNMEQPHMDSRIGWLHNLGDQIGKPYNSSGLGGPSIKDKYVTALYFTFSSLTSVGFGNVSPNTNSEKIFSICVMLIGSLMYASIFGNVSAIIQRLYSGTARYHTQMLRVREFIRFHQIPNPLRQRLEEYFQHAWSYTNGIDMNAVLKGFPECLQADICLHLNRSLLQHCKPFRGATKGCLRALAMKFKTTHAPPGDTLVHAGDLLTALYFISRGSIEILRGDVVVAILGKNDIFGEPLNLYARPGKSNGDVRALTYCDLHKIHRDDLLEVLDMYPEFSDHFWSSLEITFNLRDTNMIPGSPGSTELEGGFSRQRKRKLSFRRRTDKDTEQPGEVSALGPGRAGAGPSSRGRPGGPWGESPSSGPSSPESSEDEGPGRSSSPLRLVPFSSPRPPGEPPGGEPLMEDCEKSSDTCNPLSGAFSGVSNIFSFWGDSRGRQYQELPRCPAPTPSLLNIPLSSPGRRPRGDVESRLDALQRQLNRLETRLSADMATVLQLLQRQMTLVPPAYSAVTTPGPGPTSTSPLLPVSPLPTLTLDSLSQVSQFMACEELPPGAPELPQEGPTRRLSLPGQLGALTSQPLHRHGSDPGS

In the case of `CC(C)=CCCC(C)CCOC=O` (centres undefined), in assay [1], the Potency is 71 µM (active). The Potency result in assay [2] was “inactive”.
Consider `CC(C)O`, for which the Potency result in assay [1], in assay [2] and in assay [3] was “inactive” throughout.
Turning to `CC1=C2[C@H](/C=C(\C)C(=O)O)CC[C@@H](C)[C@H]2CC1`, the Potency in assay [1] and in assay [4] was 65.6 µM (active) each time. Also, the Potency entry in assay [2] and in assay [3] was “inactive” in each case.
With `CCCCCCCCCC#N`, the Potency entry in assay [1], in assay [2] and in assay [3] was “inactive” in each case.
On to `CN1CCN(c2c(F)cc3c(=O)c(C(=O)O)cn(CCF)c3c2F)CC1`, for which the Potency entry in assay [1], in assay [4], in assay [2] and in assay [3] was “inactive” in each case.
In the case of `COC(C)CCO` (centres undefined), the Potency result in assay [1], in assay [4], in assay [2] and in assay [3] was “inactive” throughout.
With `Cc1cccc(C)c1NC(=O)CN1CCCCCC1`, the Potency result in assay [1], in assay [4] and in assay [3] was “inactive” throughout.
Consider `CCCOc1ccc2c(c1)CC[C@@H]1[C@@H]2CC[C@]2(C)C(OC)CC[C@@H]12` (some centres undefined), for which the Potency in assay [1] was 34.7 µM (active). Besides, the Potency entry in assay [2] and in assay [3] was “inactive” each time.
Take `COC(=O)c1ccc2cc(C(=O)OC)ccc2c1`: the Potency entry in assay [1] is “inactive”. In assay [4], the Potency was 2.58 µM (active). The activity change, negative = inhibition was 9.84% [at 15.8 µM] in assay [2] and 16.2% [at 23.6 µM] in assay [3].
As to `CCN[C@H]1CN(CCCOC)S(=O)(=O)c2sc(S(N)(=O)=O)cc21`, the Potency result in assay [1], in assay [4], in assay [2] and in assay [3] was “inactive” in each case.
Take `CCN(CC)C(=O)N(CC)CC`: the Potency entry in assay [1], in assay [2] and in assay [3] was “inactive” each time.
For the molecule `CCCCNCCCC`, the Potency entry in assay [1], in assay [4] and in assay [3] was “inactive” in each case.
Consider `COc1ccc(Nc2ccc(OC)cc2)cc1`, for which the Potency in assay [1] was 16.2 µM (active); in assay [4], 18.2 µM (active). In addition, the Potency result in assay [2] was “inactive”.
Regarding `CCOC(=O)C(Br)c1ccccc1` (centres undefined), the Potency in assay [1] was 79.6 µM (active). Besides, the Potency entry in assay [2] and in assay [3] was “inactive” throughout.
`Cc1c(C(=O)NCCO)[n+](=O)c2ccccc2n1[O-]`: the Potency result in assay [1], in assay [4] and in assay [3] was “inactive” in each case.
With `CCC(=O)Nc1ccc(O)cc1`, the Potency result in assay [1], in assay [4] and in assay [2] was “inactive” each time.
With `CC/C=C\CCOC(=O)CCCCC`, the Potency entry in assay [1], in assay [2] and in assay [3] was “inactive” in each case.
In the case of `NCCC(O)(P(=O)(O)O)P(=O)(O)O`, the Potency entry in assay [1], in assay [2] and in assay [3] was “inactive” throughout. Besides, the Potency in assay [4] was 24.5 µM (active).
In the case of `CNCCC(Oc1ccccc1OC)c1ccccc1` (centres undefined), in assay [1], the Potency result was “inactive”. Besides, the Potency in assay [2] is 8.49 µM (active).
As for `CC(C)S`, the Potency result in assay [1], in assay [4] and in assay [3] was “inactive” each time.
Take `CCCCC1CCC(=O)O1` (centres undefined): the Potency entry in assay [1] and in assay [3] was “inactive” each time.
Take `CCCCCCCCCCCCCCCCOP(=O)([O-])OCC[N+](C)(C)C`: the Potency result in assay [1] and in assay [3] was “inactive” each time.
For the molecule `CCCS(=O)c1ccc2nc(NC(=O)OC)[nH]c2c1` (centres undefined), the Potency result in assay [1], in assay [2] and in assay [3] was “inactive” in each case.
As for `NNS(=O)(=O)c1ccc(Oc2ccc(S(=O)(=O)NN)cc2)cc1`, in assay [1], the Potency was 5.03 µM (active). For the same molecule, the Potency entry in assay [4], in assay [2] and in assay [3] was “inactive” throughout.
Regarding `CC(=O)O[C@H]1CC[C@@]2(C)C(=CC[C@@H]3[C@@H]2CC[C@]2(C)C(C(C)=O)=CC[C@@H]32)C1`, the Potency result in assay [1], in assay [4] and in assay [3] was “inactive” in each case.
Regarding `OCc1c2ccccc2cc2ccccc12`, the Potency is 22.5 µM (active) in assay [1], 0.897 µM (active) in assay [4] and 25.3 µM (active) in assay [3]. Also, in assay [2], the Potency result was “inactive”.
In the same order, the values of `CC(C)c1ccccc1` are “inactive”, “inactive”, “inactive” and “inactive”.
For `Cc1ncc(CO)c(CN)c1O`, the Potency result in assay [1], in assay [4] and in assay [2] was “inactive” each time.
With `CCOC(=O)[C@H](CCc1ccccc1)N[C@@H](C)C(=O)N1Cc2cc(OC)c(OC)cc2C[C@H]1C(=O)O`, the Potency in assay [1] was 15.5 µM (active). Also, the Potency result in assay [4] and in assay [2] was “inactive” each time.
On to `Cc1cc2nc(N)sc2cc1C`, for which the Potency in assay [1] is 35.9 µM (active); in assay [4], 1.14 µM (active); in assay [3] it was 25.4 µM (active). In addition, the Potency entry in assay [2] was “inactive”.
The like results for `CCCCCCC` were, in that order, “inactive”, “inactive”, “inactive” and “inactive”.
`CCCCC(CC)COC(=O)COc1cc(Cl)c(Cl)cc1Cl` (centres undefined): the Potency is 8.94 µM (active) in assay [1], 15.9 µM (active) in assay [4] and 6.33 µM (active) in assay [3]. The Potency entry in assay [2] was “inactive”.
